# Measurements from PubChem BioAssay (NCI).
# Compounds without any hit were thinned out: in the full panel of roughly 83,000, 20% have a hit.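 Percent growth is the endpoint: 0 to 100 indicates growth inhibition (40 means 60% inhibition), 0 means no net growth, and negative values indicate cell death.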 Values without a mark were called inactive. Active and inactive are the calls of the source. The calls were made as follows: active = growth percent below 10; inactive = the rest.
# How the values were obtained:
# Test in all cases: NCI-60 one-dose screen, 48 h (100 = growth as untreated, 0 = no growth, -100 = all killed)
# Settings in all cases: 10 µM unless noted
# RPMI-8226 leukemia = system: RPMI-8226 leukemia
# OVCAR-8 ovarian = system: OVCAR-8 ovarian
# OVCAR-5 ovarian = system: OVCAR-5 ovarian
# OVCAR-4 ovarian = system: OVCAR-4 ovarian
# SK-OV-3 ovarian = system: SK-OV-3 ovarian
# IGROV1 ovarian = system: IGROV1 ovarian
# OVCAR-3 ovarian = system: OVCAR-3 ovarian
# HS 578T breast = system: HS 578T breast
# NCI/ADR-RES ovarian = system: NCI/ADR-RES ovarian
# T-47D breast = system: T-47D breast
# BT-549 breast = system: BT-549 breast
# MDA-MB-435 melanoma = system: MDA-MB-435 melanoma
# SW-620 colon = system: SW-620 colon
# MCF7 breast = system: MCF7 breast
# HCT-116 colon = system: HCT-116 colon
# HCC-2998 colon = system: HCC-2998 colon
# KM12 colon = system: KM12 colon
SMILES,growth (RPMI-8226 leukemia),growth (OVCAR-8 ovarian),growth (OVCAR-5 ovarian),growth (OVCAR-4 ovarian),growth (SK-OV-3 ovarian),growth (IGROV1 ovarian),growth (OVCAR-3 ovarian),growth (HS 578T breast),growth (NCI/ADR-RES ovarian),growth (T-47D breast),growth (BT-549 breast),growth (MDA-MB-435 melanoma),growth (SW-620 colon),growth (MCF7 breast),growth (HCT-116 colon),growth (HCC-2998 colon),growth (KM12 colon)
CSc1nc(-c2ccco2)c2c(N)[nH]nc2n1,109%,108%,109%,109%,98.6%,109%,116%,108%,103%,75.7%,102%,115%,111%,94.2%,84.1%,111%,44.1%
CCN1CCN(Cc2ccc(NC(=O)c3cccc(C#Cc4cccc5[nH]nc(N)c45)c3)cc2C(F)(F)F)CC1,-36.9% (active),-69.9% (active),-20% (active),-2.48% (active),-13.5% (active),-60.3% (active),-62.8% (active),-19.9% (active),-35% (active),-32% (active),3.52% (active),-91.2% (active),-76% (active),-77.8% (active),-96.5% (active),-87.4% (active),-75% (active)
Cn1cc(-c2ccc3c(c2)ncn3-c2ccc(CC(=O)Nc3cc(C(C)(C)C)on3)cc2)cn1,76.8%,41.4%,22.8%,12.3%,7.18% (active),-27.7% (active),32.4%,-7.52% (active),38.7%,35.5%,31.5%,34.8%,33.7%,26.9%,16.6%,76.3%,16.3%
Sc1cccc2cccnc12,26.5%,27.1%,59.6%,36.3%,45.5%,36.9%,17.9%,71.9%,24.8%,40.5%,48.4%,44.9%,38.7%,26.8%,11.5%,40%,25.4%
Cc1nccc2c3ccc(OCc4cn(-c5ccc(Br)cc5)nn4)cc3n(CC(C)C)c12,-16.2% (active),40.7%,68.2%,58.8%,43.4%,67.4%,57.8%,59.4%,32.1%,36.9%,54.4%,61.3%,48%,31.2%,23%,70.3%,44.8%
CCC1=C[C@H]2CN(CCc3c([nH]c4ccccc34)[C@@](C(=O)OC)(c3cc4c(cc3OC)N(C)[C@H]3[C@@](O)(C(=O)OC)[C@H](OC(C)=O)[C@]5(CC)[C@@H]6C[C@@H]6CN6CC[C@]43[C@@H]65)C2)C1,-25.3% (active),8.29% (active),42%,37.6%,17.9%,21.6%,0.761% (active),10.8%,28%,70%,16.1%,-32.6% (active),29.2%,7.76% (active),4.74% (active),22.2%,16.2%
COc1ccc2[nH]c(-c3ccccc3)c(C=C(C#N)C#N)c2c1,-50.2% (active),48.2%,65.7%,35%,51.2%,49.5%,7.4% (active),40.9%,-4.6% (active),26.4%,4.38% (active),-55.1% (active),25.1%,17.1%,23.5%,49.3%,18.6%
CCCn1cc(/C=N\N=C2\C(=O)Nc3ccc(C)cc32)c2ccccc21,-24.9% (active),47.5%,84.6%,41.8%,88.4%,39.4%,2.1% (active),74%,76.3%,39.6%,63.5%,-26.6% (active),36.7%,8.92% (active),39.9%,47%,59.9%
O=C1NC(c2ccc(F)cc2)N=C2C(c3ccccc3)=NOC12 (centres undefined),107%,106%,108%,105%,106%,108%,109%,106%,112%,104%,106%,106%,106%,101%,103%,101%,98.8%
O=C(CN1N=C(c2ccc(F)cc2)CCC1=O)Nc1nc2ccccc2s1,26.8%,-43% (active),16.9%,35.4%,73.5%,-49.5% (active),-40.6% (active),67.6%,6.92% (active),83.3%,-71.2% (active),99.9%,57.8%,87.4%,70.7%,95.7%,45.1%
Cc1ccn2c3c(c(C(=O)O)c2c1)C(=O)c1ccccc1C3=O,90.6%,80.1%,121%,69.9%,98.3%,81.3%,45.6%,43.7%,85.2%,90.7%,58.9%,-78.2% (active),74.1%,61.1%,82.3%,62%,66.7%
Cc1cc(Nc2nc(SCc3ccc(C(=O)Nc4ccc(F)cc4N)cc3)nn3cccc23)n[nH]1,13.1%,15.4%,52.3%,40.8%,17.9%,33.6%,11.4%,37.4%,30.2%,62.1%,27%,12.8%,23.9%,23.5%,10.1%,23.9%,7.02% (active)
CCN(CC)c1ccc2c(c1)Oc1nc(N)c(C#N)c(N)c1C2Sc1ccc(OC)cc1 (centres undefined),-28.3% (active),5.24% (active),51.9%,46.2%,34%,-3.83% (active),-15.1% (active),19.7%,46.9%,51.8%,-0.405% (active),-26.8% (active),-8.27% (active),0.303% (active),2.7% (active),-49.2% (active),-33% (active)
COc1cc(-c2cn(-c3ccc(Cl)c(Cl)c3)c(=O)[nH]2)cc(OC)c1OC,99.3%,95.1%,87.6%,98.9%,88.3%,136%,99.5%,95.3%,95.5%,90.1%,102%,96.4%,109%,87.7%,78.7%,99.9%,90.8%
N#Cc1c(-c2ccc(F)cc2)nc(N/N=C/c2cccc(O)c2)nc1N1CCOCC1,41.3%,69.7%,108%,79.7%,93.9%,61.4%,78.6%,84.4%,72.8%,89.2%,93.4%,93.4%,73.7%,72.4%,71%,95.1%,86%
c1ccc2c3c([nH]c2c1)C(c1ccc(C2NCCc4c2[nH]c2ccccc42)cc1)NCC3 (centres undefined),-40.3% (active),-41.4% (active),77%,23.5%,49.1%,25.8%,-65.3% (active),-16.8% (active),63.1%,-59% (active),86.9%,-91.6% (active),-80% (active),-81.2% (active),-91.7% (active),-64.8% (active),-62% (active)
NS(=O)(=O)c1ccc(-n2ncc(NC(=O)Nc3ccc(S(=O)(=O)Nc4nccs4)cc3)c2-c2ccccc2)cc1,103%,102%,99%,101%,99.5%,105%,111%,102%,105%,94.2%,103%,98.1%,98.5%,92%,93%,107%,108%
